According to PubChem BioAssay (NCI):
Several values for one entry are separate records, joined by “and”; a condition that tells them apart may be missing. Identical values can stand only once. Compounds without any hit were thinned out: in the full panel of roughly 83,000, 20% have a hit.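 Each cell line was grown in a 96-well plate and treated with one concentration of compound for 48 hours. Values below 10 were considered active.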 Activity calls are given as the source filed them.

Legend:
Assay in all cases: NCI-60 one-dose screen, 48 h (100 = growth as untreated, 0 = no growth, -100 = all killed)
Conditions in all cases: 10 µM
[1] = test system: DU-145 prostate
[2] = test system: K-562 leukemia
[3] = test system: MALME-3M melanoma
[4] = test system: MDA-MB-231 breast
[5] = test system: RXF 393 renal
[6] = test system: SF-268 CNS
[7] = test system: SF-295 CNS
[8] = test system: SF-539 CNS
[9] = test system: UACC-257 melanoma
[10] = test system: M14 melanoma

Structure (SMILES) | growth [1] | growth [2] | growth [3] | growth [4] | growth [5] | growth [6] | growth [7] | growth [8] | growth [9] | growth [10]
O=C(CBr)Nc1ccc(Cl)cc1 | 105% (inactive) | 12.8% (inactive) | 29.8% (inactive) | 64.4% (inactive) | 97.7% (inactive) | 88.9% (inactive) | 103% (inactive) | 105% (inactive) | 99.7% (inactive) | 67.2% (inactive)
CC/C(=C/c1ccc(OC)cc1)[N+](=O)[O-] | 31.5% (inactive) | 5.85% (active) | -36.1% (active) | -18.5% (active) | -79.7% (active) | 38% (inactive) | 98.1% (inactive) | -19.6% (active) | 4.44% (active) | 19.9% (inactive)
S=C=NCCc1ccccc1 | 44.5% (inactive) | 20.4% (inactive) | 88.7% (inactive) | 38.4% (inactive) | 31.5% (inactive) | 58.2% (inactive) | 115% (inactive) | 29.1% (inactive) | 88.5% (inactive) | 
Oc1c(I)cc(I)cc1I | 114% (inactive) | 98.6% (inactive) | 121% (inactive) | 93.7% (inactive) | 108% (inactive) | 104% (inactive) | 110% (inactive) | 102% (inactive) | 107% (inactive) | 
COC(C(=O)C(O)C(C)O)C1Cc2cc3cc(OC4CC(OC(C)=O)C(OC5CC(O)C(OC)C(C)O5)C(C)O4)cc(O)c3c(O)c2C(=O)C1OC1CC(OC2CC(OC3CC(C)(O)C(OC(=O)C(C)C)C(C)O3)C(O)C(C)O2)C(O)C(C)O1 (centres undefined) | -32.2% (active) | -68.4% (active) | -89.1% (active) | -26.3% (active) | -24.6% (active) | 2.42% (active) | -14.4% (active) | -78.2% (active) | -19.1% (active) | 
COc1cc(/C=C(/C)[N+](=O)[O-])ccc1O | 21.7% (inactive) and 17.1% (inactive) | 2.31% (active) and 1.66% (active) | 40% (inactive) and 1.16% (active) | 66.3% (inactive) and 50.5% (inactive) | -57.5% (active) and -94.8% (active) | 47.5% (inactive) and 87.3% (inactive) | 99.2% (inactive) | 57.2% (inactive) and 20.3% (inactive) | 18.2% (inactive) and -56% (active) | 39.6% (inactive)
ClCc1ccc2ccccc2n1 | 102% (inactive) | 72.3% (inactive) | 97.6% (inactive) | 102% (inactive) | 95.5% (inactive) | 80.5% (inactive) | 87.3% (inactive) | 106% (inactive) | 104% (inactive) | 84.7% (inactive)
O=[N+]([O-])/C=C/c1ccc([N+](=O)[O-])cc1 | -47.5% (active) and 72.1% (inactive) | 5.65% (active) and 18.5% (inactive) | 66.7% (inactive) and 54.6% (inactive) | 66.5% (inactive) and 84.5% (inactive) | 101% (inactive) | 25.4% (inactive) and 103% (inactive) | 76.2% (inactive) and 104% (inactive) | -27.5% (active) and 75.7% (inactive) | -4.16% (active) and 96.5% (inactive) | -29.1% (active) and 66.1% (inactive)
Cn1c(O)c(N=O)c(=O)n(C)c1=O | 98.1% (inactive) and 106% (inactive) | 94.1% (inactive) and 95.2% (inactive) | 99.1% (inactive) and 107% (inactive) | 107% (inactive) and 101% (inactive) | 107% (inactive) and 115% (inactive) | 92.8% (inactive) and 97.5% (inactive) | 102% (inactive) and 93.7% (inactive) | 102% (inactive) and 90.7% (inactive) | 99.3% (inactive) and 95.7% (inactive) | 111% (inactive) and 102% (inactive)
COS(=O)(=O)c1ccccc1 | 114% (inactive) | 103% (inactive) | 111% (inactive) | 123% (inactive) | 109% (inactive) | 95.9% (inactive) | 109% (inactive) | 101% (inactive) | 101% (inactive) | 
O=C(CCl)Nc1ccc(Cl)cc1 | 76.1% (inactive) | 19.4% (inactive) | 28% (inactive) | 46.7% (inactive) | 35.2% (inactive) | 41.9% (inactive) | 68.8% (inactive) | 105% (inactive) | 69.9% (inactive) | 47.1% (inactive)
Cc1cc(C(C)(C)c2ccc(O)c(C)c2)ccc1O | 107% (inactive) | 80.8% (inactive) | 88.4% (inactive) | 80.5% (inactive) | 93.5% (inactive) | 90.3% (inactive) | 104% (inactive) | 92.2% (inactive) | 81.7% (inactive) | 106% (inactive)
Cc1ccc(C(=O)C2C(c3ccccc3)N2C2CCCCC2)cc1 (centres undefined) | 105% (inactive) and 111% (inactive) | 87.3% (inactive) and 83% (inactive) | 98.1% (inactive) and 97.9% (inactive) | 117% (inactive) and 112% (inactive) | 111% (inactive) and 96.8% (inactive) | 111% (inactive) and 102% (inactive) | 106% (inactive) | 99.9% (inactive) and 103% (inactive) | 89.9% (inactive) and 98.6% (inactive) | 93.8% (inactive) and 92.2% (inactive)
COc1ccc2c(ccc3oc([N+](=O)[O-])cc32)c1 | 0.495% (active) | 0.428% (active) | -55% (active) | -20.3% (active) | -64.3% (active) | -6.08% (active) | -0.437% (active) | -18.7% (active) | -56.9% (active) | -40.2% (active)
[O-][n+]1ccccc1S | 32.3% (inactive) | 31.2% (inactive) | 110% (inactive) | 58.7% (inactive) | 46.9% (inactive) | 70.7% (inactive) | 44.4% (inactive) | 67.6% (inactive) | 23.9% (inactive) | 
CC(C)(C)OOC(=O)/C=C\C(=O)OOC(C)(C)C | 112% (inactive) | 104% (inactive) | 141% (inactive) | 97.5% (inactive) | 105% (inactive) | 93.8% (inactive) | 138% (inactive) | 93.8% (inactive) | 99.4% (inactive) | 
CC/C(=C/c1ccc(OC)cc1OC)[N+](=O)[O-] | 39.1% (inactive) | 3.65% (active) | 8.59% (active) | 18.4% (inactive) | -59.6% (active) | 41.5% (inactive) | 101% (inactive) | -1.55% (active) | 45.8% (inactive) | 54% (inactive)
COc1cc2c(cc1OC)C13CCN4CC5=CCOC6CC(=O)N2C1C6C5CC43 (centres undefined) | 123% (inactive) and 116% (inactive) | 124% (inactive) and 74.9% (inactive) | 126% (inactive) and 103% (inactive) | 111% (inactive) and 87.4% (inactive) | 127% (inactive) | 103% (inactive) | 105% (inactive) and 134% (inactive) | 96.8% (inactive) and 80.2% (inactive) | 104% (inactive) | 107% (inactive) and 108% (inactive)
CC[C@@H](C)[C@@H]1NC(=O)C(NC(=O)C(CC(C)C)N(C)C(=O)C2CCCN2C(=O)C(C)O)C(C)OC(=O)C(Cc2ccc(OC)cc2)N(C)C(=O)C2CCCN2C(=O)C(CC(C)C)NC(=O)C(C)C(=O)C(C(C)C)OC(=O)C[C@H]1O (some centres undefined) | -40.7% (active) | -27% (active) | -87.2% (active) | -55.6% (active) | -66.2% (active) | -49.4% (active) | -31% (active) | -70.1% (active) | -50.8% (active) | -80.1% (active)
CC(C)C1(NC(=O)C2CC3c4cccc5[nH]cc(c45)CC3N(C)C2)OC2(O)C3CCCN3C(=O)C(Cc3ccccc3)N2C1=O (centres undefined) | 104% (inactive) | 69.8% (inactive) | 98.8% (inactive) | 86.9% (inactive) | 96.6% (inactive) | 93.1% (inactive) | 106% (inactive) | 98.8% (inactive) | 93.7% (inactive) | 103% (inactive)
COc1cc(/C=C/[N+](=O)[O-])cc(Br)c1OC | 66.5% (inactive) | 4.74% (active) | 98.1% (inactive) | 7.14% (active) | -80.5% (active) | 32% (inactive) | 78.3% (inactive) | 28.5% (inactive) | -13.2% (active) | -72.1% (active)
O=C1C=Cc2ccccc2C1=O | 45.9% (inactive) | 38.6% (inactive) | 52.7% (inactive) | 67.1% (inactive) | 46.5% (inactive) | 87.8% (inactive) | 94% (inactive) | 76.7% (inactive) | 75.9% (inactive) | 39.4% (inactive)
COc1cc(/C=C\[N+](=O)[O-])ccc1O | 27.4% (inactive) and 61.2% (inactive) | 26.5% (inactive) and 48.1% (inactive) | 50.4% (inactive) and 96.4% (inactive) | 91.6% (inactive) and 83.6% (inactive) | 23.2% (inactive) and 56% (inactive) | 75.5% (inactive) and 87.6% (inactive) | 110% (inactive) and 104% (inactive) | 70.5% (inactive) and 83.2% (inactive) | 61.2% (inactive) and 90.5% (inactive) | 71.3% (inactive) and 52.1% (inactive)
O=[N+]([O-])c1ccc(Br)c([N+](=O)[O-])c1 | 93.4% (inactive) | 34.6% (inactive) | 68.6% (inactive) | 88.9% (inactive) | 102% (inactive) | 96.8% (inactive) | 108% (inactive) | 98.7% (inactive) | 74.3% (inactive) | 79.9% (inactive)
